A selection: hits, their analogues and other compounds. The true share with any hit is near 0.51%.
E coli growth-1 – bacterial growth inhibition, counter-screen for AddAB inhibitors; E. coli V3065 growth, OD600 absorbance, 18 h; inhibition, % at 11.9 µM; 330,000 compounds, 0.27% hits; AID 449728;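 active = inhibition above the campaign's mean inhibition across all tested compounds plus 3 SD, cut at about 9.9% in these data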;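 note: uninfected addAB+ strain grown without phage in ampicillin broth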
E coli growth-2 – blocks Escherichia coli growth. OD600, 23 h; hits give low values. OD600 absorbance (no concentration beside the values). 330,000 compounds, 0.21% hits. AID 1053175;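 active = OD600 absorbance below the run mean of sample wells minus 3.6 SD, in any replicate, cut at about 0.56 in these data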
AddAB inh – less growth of phage-infected E. coli with AddAB; E. coli expressing H. pylori AddAB, absorbance growth; inhibition, % at 11.9 µM; AID 435030; 330,000 compounds, 0.29% hits; in the data active = inhibition above about 12%
Tat transport – inhibitors of E. coli Tat protein transport. E. coli MC4100 TorA-mCherry Tat export, fluorescence. inhibition, % at 10 µM. AID 488895. 340,000 compounds, 0.036% hits;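 active = mean replicate inhibition at least 50% and at least half of replicates individually reaching 50%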;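 note: exported cargo escapes ClpAP degradation while cytoplasmic cargo is degraded and loses fluorescence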
phage Ecoli inh – E. coli growth loss with phage present; growth absorbance; inhibition, % at 11.9 µM; 360,000 compounds, 0.26% hits; AID 651602; in the data active = inhibition above about 11%
AddAB confirm – confirmation screen: growth loss of phage-infected E. coli expressing H. pylori AddAB | shares compounds with AddAB inh | E. coli V3065 expressing H. pylori AddAB, T4 phage, OD; T4 phage with gene 2 nonsense mutations | inhibition, % at 11.9 µM | 880 compounds, 64% hits | AID 488942;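 active = mean inhibition above a set limit taken from the earlier primary screen, cut at about 13% in these data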;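 note: higher means less bacterial growth since AddAB block lets phage replicate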
RecBCD counter – AddAB counter-screen: growth loss of RecBCD+ E. coli infected with mutant T4 phage; AID 488955; E. coli V66 + mutant T4 phage, OD growth; shares compounds with AddAB inh; 880 compounds, 73% hits; inhibition, % at 11.9 µM;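 active = mean inhibition above the mean of solvent-only control wells plus 3 SD, cut at about 4% in these data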;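 note: optical density read after an 18 h incubation at 37 °C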
Bact viability – reduces bacterial viability, AddAB inhibitor counter-screen; shares compounds with AddAB inh; absorbance (AddAB counterscreen); inhibition, % at 11.9 µM; 880 compounds, 35% hits; AID 488956; in the data active = inhibition above about 25%
RecBCD conf – confirmation: growth loss of phage-infected RecBCD+ E. coli (RecBCD inhibitor screen); shares compounds with phage Ecoli inh; E. coli V66 + T4 2- phage, growth OD; inhibition, % at 11.9 µM; 890 compounds, 45% hits;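 active = mean inhibition over triplicates exceeding the hit threshold derived in the original primary screen, cut at about 11% in these data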
Ecoli viability – bacterial viability inhibition counter-screen for RecBCD; E. coli viability, absorbance (OD) growth; inhibition, % at 11.9 µM; AID 651983; 890 compounds, 29% hits; shares compounds with phage Ecoli inh; in the data active = inhibition above about 20%;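 note: E. coli strain V66 grown with compound alone and no phage infection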
AddAB counter – growth loss of phage-infected AddAB E. coli, RecBCD counter-screen; shares compounds with phage Ecoli inh; E. coli expressing H. pylori AddAB + T4 phage, OD growth; gene 2 mutant T4, recBCD-deleted host; inhibition, % at 11.9 µM; 890 compounds, 45% hits; AID 651984;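 active = mean inhibition above the solvent-only control wells' mean plus 3 SD, cut at about 22% in these data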;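 note: higher means less bacterial growth from phage killing when AddAB is blocked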
Numbers stand for hits; i = inactive; nt = not tested or not shown.

SMILES	E coli growth-1	E coli growth-2	AddAB inh	Tat transport	phage Ecoli inh	AddAB confirm	RecBCD counter	Bact viability	RecBCD conf	Ecoli viability	AddAB counter
COC(=O)N/N=C/c1ccc([N+](=O)[O-])o1	79	nt	97	i	19	99	21	67	13	i	103
[N-]=[N+]=CC(=O)c1ccnc(C(=O)C=[N+]=[N-])c1	38	0.56	31	i	18	57	22	43	20	21	49
CC(C)C(=O)NC(c1ccco1)c1ccc2cccnc2c1O (centres undefined)	15	nt	16	i	21	i	15	i	i	i	i
N#CC1=C(N)OC2=C(C(=O)CC(c3ccccc3)C2)C1c1ccoc1 (centres undefined)	i	i	i	i	i	nt	nt	nt	nt	nt	nt
O=C(NN=Cc1ccco1)c1cc(-c2ccccc2)n[nH]1	nt	i	nt	nt	nt	nt	nt	nt	nt	nt	nt
O=C(CN(c1ccccc1Cl)S(=O)(=O)c1ccccc1)NN=Cc1ccccc1C(=O)O	nt	i	nt	nt	nt	nt	nt	nt	nt	nt	nt
CC(C)(C)CN1C(=O)C(=O)NCC1Cc1ccc(O)cc1 (centres undefined)	nt	i	nt	nt	nt	nt	nt	nt	nt	nt	nt
CCn1cc(C(=O)NCc2cccnc2)c(=O)c2cc(F)c(N3CCN(C(=O)c4ccco4)CC3)cc21	94	0.051	95	i	21	98	10	99	13	i	103
O=C(O)c1cn(C2CCCCC2)c2ccccc2c1=O	i	i	i	i	i	nt	nt	nt	nt	nt	nt
O=C(NNC(=S)Nc1ccc(Cl)c(Cl)c1)c1ccccn1	17	i	14	i	17	26	17	25	14	i	34
CC1CN(C(C)CO)C(=O)c2cccc(NS(=O)(=O)c3ccccc3)c2OC1CN(C)S(=O)(=O)c1ccccc1 (centres undefined)	nt	i	nt	nt	nt	nt	nt	nt	nt	nt	nt
[O-][n+]1c2ccccc2[n+]([O-])c2cc(O)ccc21	40	0.4	31	i	11	69	9.8	51	11	i	55
O=C(N/N=C/c1ccc([N+](=O)[O-])o1)C1CC1	73	nt	100	i	35	99	23	71	12	i	100
N#CCCN(C(=O)CON=Cc1cccc([N+](=O)[O-])c1)c1ccccc1	nt	i	nt	nt	nt	nt	nt	nt	nt	nt	nt
CCn1cc(C(=O)NCCC(C)C)c(=O)c2cc(F)c(N3CCN(C)CC3)cc21	99	0.066	100	i	40	99	59	99	19	36	93
CC(O)C(O)C(O)C(O)C=NNC(=O)c1ccccc1 (centres undefined)	nt	i	nt	nt	nt	nt	nt	nt	nt	nt	nt
Oc1cccc(C=NN=Cc2cccc(O)c2O)c1O	nt	i	nt	nt	nt	nt	nt	nt	nt	nt	nt
O=c1[nH]c(=O)n(C2C[C@H](O)[C@@H](CO)O2)cc1C(F)(F)F (some centres undefined)	10	nt	14	i	15	38	12	i	20	i	30
CCOc1ccc(C(=O)Nc2ccc(N3CCN(C)CC3)cc2)cc1	i	i	i	i	i	nt	nt	nt	nt	nt	nt
COc1cccc(/C=C2/SC(=S)N(CC(=O)NNC(=O)c3ccccc3O)C2=O)c1	i	i	13	i	14	17	14	i	11	i	i
CS(=O)(=O)c1ccc([C@@H](O)[C@@H](CF)NC(=O)C(Cl)Cl)cc1	85	nt	84	147	85	87	90	87	92	94	84
COc1cc(C=NO)cc(Br)c1OCC(=O)NCc1ccccc1	nt	i	nt	nt	nt	nt	nt	nt	nt	nt	nt
CCCCNC(=O)c1cn(CC)c2cc(N3CCN(C)CC3)c(F)cc2c1=O	98	0.071	100	nt	97	98	100	99	103	104	104
Cc1cccc(NC(=O)c2ccccc2O)c1C	i	i	i	i	i	nt	nt	nt	nt	nt	nt
O=c1c(=Cc2ccco2)sc2n1CN(c1cccc(Br)c1)CN=2	nt	i	nt	nt	nt	nt	nt	nt	nt	nt	nt
SMILES	E coli growth-1	E coli growth-2	AddAB inh	Tat transport	phage Ecoli inh	AddAB confirm	RecBCD counter	Bact viability	RecBCD conf	Ecoli viability	AddAB counter
COc1ccc(C=NNc2nnc(C)n2N)cc1OC	nt	i	nt	nt	nt	nt	nt	nt	nt	nt	nt
CCOC1OC(C(=O)N2CCCCCCC2)=CC(c2coc3ccccc3c2=O)C1CCCO (centres undefined)	nt	i	nt	nt	nt	nt	nt	nt	nt	nt	nt
CC1COc2c(N3CCN(C)CC3)c(F)cc3c(=O)c(C(=O)O)cn1c23 (centres undefined)	98	0.061	99	117	98	100	100	101	101	102	102
C[C@H]1[C@H](NC(=O)C(=NOC(C)(C)C(=O)O)c2csc(N)n2)C(=O)N1S(=O)(=O)O	99	nt	100	i	100	100	99	101	98	99	101
Oc1c(C(Nc2nc3ccccc3s2)c2ccco2)ccc2cccnc12 (centres undefined)	21	i	19	i	15	14	13	i	i	i	i
Cc1ccc(C=NNC(=O)CC2N=C(Cc3ccccc3)NNC2=O)cc1 (centres undefined)	nt	i	nt	nt	nt	nt	nt	nt	nt	nt	nt
CCOC1OC(C(=O)N2CCN(C)CC2)=CC(c2ccc(C(F)(F)F)cc2)C1CCCO (centres undefined)	nt	i	nt	nt	nt	nt	nt	nt	nt	nt	nt
O=c1c2ccccc2nc(COc2ccccc2)n1N=Cc1cn[nH]c1-c1ccccc1	nt	i	nt	nt	nt	nt	nt	nt	nt	nt	nt
CCC(C)C(N)c1cn(C(Cc2ccc(O)cc2)C(=O)N2CCNCC2)nn1 (centres undefined)	nt	i	nt	nt	nt	nt	nt	nt	nt	nt	nt
c1coc(CNc2nc3ccccc3s2)c1	i	i	i	i	i	nt	nt	nt	nt	nt	nt
CCOC(=O)c1ccc(NC(=O)c2nc[nH]c2C(=O)NC(C)c2ccccc2)cc1 (centres undefined)	nt	i	nt	nt	nt	nt	nt	nt	nt	nt	nt
CCn1cc(C(=O)O)c(=O)c2cc(F)c(N3CCN(C(=S)NC(=O)c4ccccc4Br)CC3)cc21	99	0.067	97	i	94	103	22	102	101	102	102
O=C(NNC(=O)c1cc2cc(Br)ccc2oc1=O)c1ccc(O)cc1O	23	i	24	i	18	i	14	i	i	i	i
O=C(CSc1ccc(-c2ccccn2)nn1)c1ccccc1	12	i	13	i	14	i	11	i	i	i	24
COc1ccc(Cl)cc1C(Nc1cccnc1)c1ccc2cccnc2c1O (centres undefined)	23	i	14	i	16	i	12	i	i	i	i

From PubChem
